Test results reported in the supplement of paper PMC3334620.
In all, about 33,000 sequences were measured (“E-score (-0.5 to 0.5)”: median about -0.021, highest 2% from about 0.32 on). The sample as a whole holds a higher share of the highest values than the screen did.

Target: T1, Zap1 (UniProt P47043)
T1 sequence: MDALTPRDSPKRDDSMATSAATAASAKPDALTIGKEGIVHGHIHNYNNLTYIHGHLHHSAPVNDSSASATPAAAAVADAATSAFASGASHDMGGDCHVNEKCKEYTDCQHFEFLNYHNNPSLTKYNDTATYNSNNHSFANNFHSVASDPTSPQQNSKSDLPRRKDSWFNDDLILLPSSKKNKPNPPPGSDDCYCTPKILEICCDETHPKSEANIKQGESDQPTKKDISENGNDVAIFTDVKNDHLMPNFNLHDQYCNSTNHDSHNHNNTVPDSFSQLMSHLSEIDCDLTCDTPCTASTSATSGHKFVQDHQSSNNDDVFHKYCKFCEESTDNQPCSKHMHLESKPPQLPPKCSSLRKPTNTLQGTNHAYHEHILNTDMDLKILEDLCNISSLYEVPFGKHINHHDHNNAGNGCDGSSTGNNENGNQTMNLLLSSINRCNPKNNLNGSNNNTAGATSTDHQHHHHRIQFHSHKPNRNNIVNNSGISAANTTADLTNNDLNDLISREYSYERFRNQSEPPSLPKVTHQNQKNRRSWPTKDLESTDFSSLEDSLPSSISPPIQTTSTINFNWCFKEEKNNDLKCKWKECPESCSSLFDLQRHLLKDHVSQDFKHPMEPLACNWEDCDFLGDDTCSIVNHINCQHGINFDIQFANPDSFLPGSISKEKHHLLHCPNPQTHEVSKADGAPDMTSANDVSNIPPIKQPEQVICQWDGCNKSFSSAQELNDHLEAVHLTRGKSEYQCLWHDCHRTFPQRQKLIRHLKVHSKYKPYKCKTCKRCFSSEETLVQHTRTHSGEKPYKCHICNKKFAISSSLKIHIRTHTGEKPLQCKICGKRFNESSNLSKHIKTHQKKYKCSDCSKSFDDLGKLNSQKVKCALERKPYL
Assay: PBM E-score (8-mer binding enrichment) (E-score (-0.5 to 0.5)); higher = stronger / more preferred TF binding
Details: protein concentration: 200 nM; construct: GST-full length
Procedure: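 Universal 'all 10-mer' protein binding microarrays (Agilent AMADID 015681) probed with GST-tagged S. cerevisiae TFs (full-length or DBD) made by in vitro transcription/translation (PURExpress), about 100-200 nM. Bound TF was detected with fluorescent anti-GST. Each ungapped 8-mer (which stands for itself and its reverse complement) is scored by the PBM enrichment score (E-score), a modified Wilcoxon-Mann-Whitney statistic from -0.5 to +0.5, computed with the Universal PBM Analysis Suite. Scale: above 0.35 generally sequence-specific binding.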

Sequence | PBM E-score
ATAGAAGC | -0.0622
CAGTGACG | -0.0109
CAGTAACG | 0.0273
ACCGTAAG | 0.101
CTATAACC | 0.446
GCATAGAC | -0.117
GAAACTCC | -0.206
GCAACTGC | -0.207
GCATACCA | -0.0787
GCTATCGA | -0.0297
AGGGGTCG | 0.0682
CACCCTGC | 0.331
AACTACCG | 0.179
CACGCTAG | -0.21
CCACAACG | 0.0128
CAAGGTCC | 0.151
CAATTGAC | -0.0961
ACCTAAGG | 0.185
GATCATTA | 0.0548
CTTATATA | 0.27
CAAGGTAC | 0.357
ACCCTAAG | 0.457

Sequence | PBM E-score
ACCTCGCG | 0.109
AAATGACC | 0.317
GAGTACCC | 0.342
CCCCTAGA | 0.147
CAGTTACG | -0.0217
AGTCGCGA | 0.113
ATCCTAAG | -0.00974
CACAACAA | 0.0567
TGTCACAA | 0.0989
AAGGGTTG | 0.441
CACCACCC | 0.186
ACCATTCT | 0.0676
TCACAGAA | -0.00307
CTGCGCAG | -0.325
CGGTAACC | 0.47
GCTTAAAC | -0.0479
CTTCAGTA | 0.0193
CAGGGTGC | 0.0059
AGATCGCT | -0.204
AGTGACCG | 0.115
CTGGTGAA | -0.0889
CAGCTGTA | -0.203

Sequence | PBM E-score
CGTTACCA | 0.31
AAGTTATG | 0.181
ACCCTACA | 0.419
CTGGTCAC | 0.148
ACGGTACA | 0.213
CTCTTGCA | -0.161
CTGGGTAA | 0.185
ATGGTTAG | 0.316
CCCTTATA | 0.15
CCCATTAA | -0.0317
ATCCAGAA | 0.159
AGATCAGA | -0.0903
TCGGTTAA | 0.274
AAGCAATG | 0.0748
AGGTCAAG | 0.277
GTTTAGCA | -0.0642
ATACAATG | 0.0742
AATCTTTG | 0.114
GACCTTAC | 0.13
AGATTGAA | -0.0374
AAGTACCG | 0.134
ACGTCTAG | -0.0284

Sequence | PBM E-score
AGAAGTAC | -0.115
TAACCCAA | 0.424
AACCGGGA | 0.133
AAGCTATT | -0.138
GACCCTTA | 0.376
AGCAGCCG | 0.0213
AAACGCCG | -0.159
CCTATAGG | 0.346
GGTTAGTA | 0.325
AAAGGGTT | 0.396
GAACCGGA | 0.0894
AAAGGTGA | 0.25
GCGTACCC | 0.106
AAGGTCGC | 0.193
GCGGTAAA | 0.165
ATGTCACG | -0.195
GAATAACC | 0.438
ACCCCTGG | 0.289
AAACCCTC | 0.175
ACCCCTAA | 0.278
GAGGTACC | 0.432
